The values that follow come from PubChem BioAssay AID2221 (Broad Institute, 2009).

Screen size: about 290,000 compounds; about 2,200 (0.76%) were called active. What follows is part of a selection rich in actives, with near analogues and random picks from the rest. Values without a mark were called inactive. Rule as the data show it: active = inhibition above about 30%; inconclusive = no clear call, values can overlap the other calls; inactive = below that.

Sequence of Protein RecA (Mycobacterium tuberculosis (strain ATCC 25618 / H37Rv)) (P9WHJ3 whole entry, looked up): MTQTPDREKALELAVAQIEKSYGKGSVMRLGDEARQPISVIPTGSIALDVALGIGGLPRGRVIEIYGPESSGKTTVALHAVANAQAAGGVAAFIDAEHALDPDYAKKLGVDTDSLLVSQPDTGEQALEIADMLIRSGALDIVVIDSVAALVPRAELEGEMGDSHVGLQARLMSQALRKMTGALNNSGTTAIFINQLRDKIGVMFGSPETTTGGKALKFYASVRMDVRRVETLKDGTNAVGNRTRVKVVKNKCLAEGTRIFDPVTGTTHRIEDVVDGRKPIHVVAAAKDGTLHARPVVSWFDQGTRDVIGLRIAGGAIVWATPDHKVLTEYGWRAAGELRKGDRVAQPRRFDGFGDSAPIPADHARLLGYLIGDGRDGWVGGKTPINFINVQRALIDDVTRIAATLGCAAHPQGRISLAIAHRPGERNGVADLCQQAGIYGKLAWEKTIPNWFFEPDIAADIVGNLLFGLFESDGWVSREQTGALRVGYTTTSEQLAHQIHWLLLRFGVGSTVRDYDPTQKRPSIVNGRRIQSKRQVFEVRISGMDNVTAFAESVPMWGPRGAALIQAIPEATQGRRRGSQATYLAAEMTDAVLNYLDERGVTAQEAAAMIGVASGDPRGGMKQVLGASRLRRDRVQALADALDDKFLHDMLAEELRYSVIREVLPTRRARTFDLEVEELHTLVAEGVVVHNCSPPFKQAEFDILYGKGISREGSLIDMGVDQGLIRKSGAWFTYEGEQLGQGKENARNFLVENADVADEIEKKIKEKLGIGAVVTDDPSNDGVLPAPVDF

This test concerns the target Protein RecA (Mycobacterium tuberculosis (strain ATCC 25618 / H37Rv)) (UniProt P9WHJ3). The test can be described thus: Mtb RecA intein splicing inhibitors, primary screen, biochemical, fluorescence, HTS (AID 2221).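 Also: 0% = vehicle wells and 100% = reference inhibitor control wells.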 As to conditions: cell-free RecA intein splicing, active compounds read high, concentration not given here.
As for `CC(C)(C)C1CCC(C(=O)NCC(c2cccs2)N2CCOCC2)CC1` (configuration not stated), the inhibition was 4.62%.

As for `CCOc1ccc(N2CC(C(=O)N/N=C/c3sccc3C)CC2=O)cc1` (configuration not stated), the inhibition was -0.809%.

As to `CC(=O)c1cccc(NC(=O)c2ccncc2)c1`, the inhibition was -0.301%.

For `CC12CCC(C(=O)N(c3cccc(Cl)c3)C1=O)C2(C)C` (configuration not stated), the inhibition was 2.02%.

As for `CC(C)(C)OC(=O)c1c(N)n(CCCN2CCCC2=O)c2nc3ccccc3nc12`, the inhibition is -350%.

Regarding `CCOC(=O)N1CCN(C(c2cccnc2)c2ccc3cccnc3c2O)CC1` (configuration not stated), the inhibition is 9.76%.

For `CC1(C)CC(=O)c2cnc3nc4ccccc4n3c2C1`, the inhibition is -0.669%.

Turning to `COc1ccc(-c2nnc(SCc3cccnc3)o2)cc1`, the inhibition is -3.4%.

Consider `C/C(=N\NC(=O)COc1ccc(C)cc1[N+](=O)[O-])c1ccc2c(c1)OCCO2`, for which the inhibition is 1.11%.

Take `CSc1nnc(NC(=O)c2nc(S(=O)(=O)Cc3ccc(C)cc3)ncc2Cl)s1`: the inhibition is 82.8% (active).

With `CN(C)c1ccc(NC(=O)c2ccncc2)c2ccccc12`, the inhibition was 32.8% (active).

With `CCc1cccc2c3c([nH]c12)C(CC)(CC(=O)O)OCC3` (configuration not stated), the inhibition was -3.9%.

As to `O=C(NCCCn1ccnc1)c1cc(Br)c(Br)s1`, the inhibition was -6.96%.

`CCOc1ccc(C(CC(=O)O)NC(=O)Cc2ccccc2)cc1OC` (configuration not stated): the inhibition was -1.09%.

Consider `COCC(C)OC(=O)c1c(N)n(CCCN2CCOCC2)c2nc3ccccc3nc12` (configuration not stated), for which the inhibition was -97.2%.

With `COc1ccc(N2CC(C(=O)NCCS(=O)(=O)N3CCN(c4ccccc4)CC3)CC2=O)cc1` (configuration not stated), the inhibition is -1.96%.

Take `O=C(c1ccc(Cl)cc1)c1cnc(Nc2ccccc2)s1`: the inhibition was -1.16%.

For the compound `CCCCCCCCCCOC(=O)Cn1c(COc2ccc(C)cc2)[n+](C)c2ccccc21`, the inhibition was 51.7% (active).

Regarding `COc1cc(CC(=O)N/N=C/c2ccccc2)c([N+](=O)[O-])cc1OC`, the inhibition was -1.27%.

Regarding `Cc1cccc(NC(=O)NC(=S)NC(=O)c2ccccc2)c1`, the inhibition was 1.58%.

`COc1ccc(CCNC(=O)CCC(=O)NC2CCCCC2)cc1OC`: the inhibition was -0.371%.

Consider `O=C(CCc1nnc(CCCCc2ccccc2)o1)NC(c1cccnc1)C(F)(F)F` (configuration not stated), for which the inhibition is -3.54%.

With `CC1=NN(c2cccc(Cl)c2)C(=O)C12CC(C)=C(C)CS2` (configuration not stated), the inhibition was 31.7% (active).

Regarding `CCCCOC(=O)CNc1nnc(SCC(=O)OCC)[nH]c1=O`, the inhibition is 77.5% (active).

`CCCc1nnc(NC(=O)CCC(=O)NC2CC2)s1`: the inhibition was -1.59%.

In the case of `Cn1c(=O)c2c(-c3cccc(Br)c3)c(C#N)c(N)nc2n(C)c1=O`, the inhibition is -11.9%.

Take `COC(=O)c1cn(C(=O)c2ccc(Cl)cc2)c2ccccc12`: the inhibition was -1.64%.

A word on the inhibition: it is the relative decrease from the control value, in per cent.
